Assay results published in the supplement of paper PMC8728848.
This excerpt belongs to a sample that is enriched for the strongest signals.

What was measured:
Experiment in all cases: glycan array binding signal (z-score within array); higher = stronger binding
[1] = test system: Gal(b1-4)GlcNAc(b1-3)Gal(b1-4)GlcNAc; settings: glycan notation: IUPAC condensed, linker removed
In short: (§1)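 The binding signal is a Z-score computed within each array. Data were drawn from 3228 arrays in the Consortium for Functional Glycomics database, restricted to those with a known protein sequence. Scores were averaged over arrays of the same protein sequence at different concentrations or buffers, and over linkers, and negative values can be taken as non-binding.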

[2] = test system: Gal(b1-4)GlcNAc(b1-3)Gal(b1-4)[Fuc(a1-3)]GlcNAc(b1-3)Gal(b1-4)[Fuc(a1-3)]GlcNAc; settings: glycan notation: IUPAC condensed, linker removed
In short: as §1

[3] = test system: Gal(b1-4)GlcNAc(b1-2)Man(a1-3)[Gal(b1-4)GlcNAc(b1-2)][GlcNAc(b1-4)]Man(b1-4)GlcNAc(b1-4)GlcNAc; settings: glycan notation: IUPAC condensed, linker removed
In short: as §1

[4] = test system: Gal(b1-4)GlcNAc(b1-3)[Gal(b1-4)GlcNAc(b1-6)]Gal(b1-4)GlcNAc; settings: glycan notation: IUPAC condensed, linker removed
In short: as §1

[5] = test system: Gal(b1-4)GlcNAc(b1-2)[Gal(b1-4)GlcNAc(b1-6)]Man(a1-6)[GlcNAc(b1-4)][Gal(b1-4)GlcNAc(b1-2)Man(a1-3)]Man(b1-4)GlcNAc(b1-4)GlcNAc; settings: glycan notation: IUPAC condensed, linker removed
In short: as §1

[6] = test system: Gal(b1-4)GlcNAc(b1-3)[GlcNAc(b1-6)]Gal(b1-4)GlcNAc; settings: glycan notation: IUPAC condensed, linker removed
In short: as §1

[7] = test system: Gal(b1-4)GlcNAc(b1-6)Gal(b1-4)GlcNAc; settings: glycan notation: IUPAC condensed, linker removed
In short: as §1

[8] = test system: Gal(b1-4)GlcNAc(b1-3)Gal(b1-4)GlcNAc(b1-2)Man(a1-3)[Gal(b1-4)GlcNAc(b1-3)Gal(b1-4)GlcNAc(b1-2)Man(a1-6)]Man(b1-4)GlcNAc(b1-4)GlcNAc; settings: glycan notation: IUPAC condensed, linker removed
In short: as §1

[9] = test system: Gal(b1-4)GlcNAc(b1-3)Gal(b1-4)GlcNAc(b1-2)[Gal(b1-4)GlcNAc(b1-3)Gal(b1-4)GlcNAc(b1-6)]Man(a1-6)[Gal(b1-4)GlcNAc(b1-3)Gal(b1-4)GlcNAc(b1-2)Man(a1-3)]Man(b1-4)GlcNAc(b1-4)[Fuc(a1-6)]GlcNAc; settings: glycan notation: IUPAC condensed, linker removed
In short: as §1

[10] = test system: Gal(b1-4)GlcNAc(b1-3)Gal(b1-4)GlcNAc(b1-3)Gal(b1-4)GlcNAc(b1-2)[Gal(b1-4)GlcNAc(b1-3)Gal(b1-4)GlcNAc(b1-3)Gal(b1-4)GlcNAc(b1-6)]Man(a1-6)[Gal(b1-4)GlcNAc(b1-3)Gal(b1-4)GlcNAc(b1-3)Gal(b1-4)GlcNAc(b1-2)Man(a1-3)]Man(b1-4)GlcNAc(b1-4)[Fuc(a1-6)]GlcNAc; settings: glycan notation: IUPAC condensed, linker removed
In short: as §1

[11] = test system: Gal(b1-4)GlcNAc(b1-2)[Gal(b1-4)GlcNAc(b1-4)]Man(a1-3)[Gal(b1-4)GlcNAc(b1-2)[Gal(b1-4)GlcNAc(b1-6)]Man(a1-6)]Man(b1-4)GlcNAc(b1-4)GlcNAc; settings: glycan notation: IUPAC condensed, linker removed
In short: as §1

[12] = test system: Gal(b1-4)GlcNAc(b1-2)[Gal(b1-4)GlcNAc(b1-4)]Man(a1-3)[GlcNAc(b1-4)][Gal(b1-4)GlcNAc(b1-2)Man(a1-6)]Man(b1-4)GlcNAc(b1-4)GlcNAc; settings: glycan notation: IUPAC condensed, linker removed
In short: as §1

[13] = test system: Gal(b1-4)GlcNAc(b1-3)Gal(b1-4)GlcNAc(b1-3)Gal(b1-4)GlcNAc(b1-2)Man(a1-3)[Gal(b1-4)GlcNAc(b1-3)Gal(b1-4)GlcNAc(b1-3)Gal(b1-4)GlcNAc(b1-2)Man(a1-6)]Man(b1-4)GlcNAc(b1-4)[Fuc(a1-6)]GlcNAc; settings: glycan notation: IUPAC condensed, linker removed
In short: as §1

[14] = test system: Gal(b1-4)GlcNAc(b1-3)Gal(b1-4)GlcNAc(b1-3)Gal(b1-4)GlcNAc(b1-3)Gal(b1-4)GlcNAc(b1-2)Man(a1-3)[Gal(b1-4)GlcNAc(b1-3)Gal(b1-4)GlcNAc(b1-3)Gal(b1-4)GlcNAc(b1-3)Gal(b1-4)GlcNAc(b1-2)Man(a1-6)]Man(b1-4)GlcNAc(b1-4)[Fuc(a1-6)]GlcNAc; settings: glycan notation: IUPAC condensed, linker removed; mutation: R125K
In short: as §1

[15] = test system: Gal(b1-4)GlcNAc(b1-3)Gal(b1-4)GlcNAc(b1-3)Gal(b1-4)GlcNAc(b1-3)Gal(b1-4)GlcNAc(b1-3)Gal(b1-4)GlcNAc(b1-2)Man(a1-3)[Gal(b1-4)GlcNAc(b1-3)Gal(b1-4)GlcNAc(b1-3)Gal(b1-4)GlcNAc(b1-3)Gal(b1-4)GlcNAc(b1-3)Gal(b1-4)GlcNAc(b1-2)Man(a1-6)]Man(b1-4)GlcNAc(b1-4)GlcNAc; settings: glycan notation: IUPAC condensed, linker removed
In short: as §1

[16] = test system: Gal(b1-4)GlcNAc(b1-3)Gal(b1-4)GlcNAc(b1-3)[Gal(b1-4)GlcNAc(b1-3)Gal(b1-4)GlcNAc(b1-6)]GalNAc; settings: glycan notation: IUPAC condensed, linker removed
In short: as §1

[17] = test system: Gal(b1-4)GlcNAc(b1-3)Gal(b1-4)Glc; settings: glycan notation: IUPAC condensed, linker removed
In short: as §1

[18] = test system: Gal(b1-4)GlcNAc(b1-2)Man(a1-6)Man(b1-4)GlcNAc(b1-4)GlcNAc; settings: glycan notation: IUPAC condensed, linker removed
In short: as §1

[19] = test system: Gal(b1-4)GlcNAc(b1-3)Gal(b1-4)GlcNAc(b1-3)Gal(b1-4)GlcNAc(b1-2)Man(a1-3)[Gal(b1-4)GlcNAc(b1-3)Gal(b1-4)GlcNAc(b1-3)Gal(b1-4)GlcNAc(b1-2)Man(a1-6)]Man(b1-4)GlcNAc(b1-4)GlcNAc; settings: glycan notation: IUPAC condensed, linker removed
In short: as §1

[20] = test system: Gal(b1-4)GlcNAc(b1-3)GalNAc; settings: glycan notation: IUPAC condensed, linker removed
In short: as §1

Chain of CHI3L1 (Homo sapiens), P36222 (P36222 whole entry): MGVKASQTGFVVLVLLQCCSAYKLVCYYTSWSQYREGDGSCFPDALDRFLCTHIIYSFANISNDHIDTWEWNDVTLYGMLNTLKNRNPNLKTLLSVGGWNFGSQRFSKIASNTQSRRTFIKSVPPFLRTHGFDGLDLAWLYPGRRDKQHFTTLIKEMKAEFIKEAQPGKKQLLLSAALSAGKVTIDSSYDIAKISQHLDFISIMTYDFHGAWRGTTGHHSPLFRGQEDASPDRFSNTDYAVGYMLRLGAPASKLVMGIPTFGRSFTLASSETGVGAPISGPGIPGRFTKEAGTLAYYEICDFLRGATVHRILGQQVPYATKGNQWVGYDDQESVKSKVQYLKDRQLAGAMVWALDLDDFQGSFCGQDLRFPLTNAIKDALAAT
Chain of PILRa (Mus musculus), Q2YSF3 (Q2YSF3 entry or part of it): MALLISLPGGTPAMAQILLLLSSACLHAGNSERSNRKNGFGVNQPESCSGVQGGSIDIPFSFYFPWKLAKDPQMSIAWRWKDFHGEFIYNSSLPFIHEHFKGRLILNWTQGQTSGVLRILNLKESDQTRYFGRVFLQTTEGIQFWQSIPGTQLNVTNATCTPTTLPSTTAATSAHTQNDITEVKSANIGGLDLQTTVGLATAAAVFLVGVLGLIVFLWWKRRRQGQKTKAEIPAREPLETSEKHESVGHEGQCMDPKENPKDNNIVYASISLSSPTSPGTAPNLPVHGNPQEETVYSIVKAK
Chain of PILRb (Mus musculus), Q2YSF2 (Q2YSF2 entry or part of it): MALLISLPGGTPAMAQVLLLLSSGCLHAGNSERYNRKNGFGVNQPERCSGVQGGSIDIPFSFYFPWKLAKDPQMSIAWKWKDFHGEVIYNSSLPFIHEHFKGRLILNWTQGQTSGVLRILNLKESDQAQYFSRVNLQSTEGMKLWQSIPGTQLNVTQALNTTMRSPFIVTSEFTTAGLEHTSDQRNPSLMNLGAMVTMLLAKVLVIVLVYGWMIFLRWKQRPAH
Chain of Avaren (Actinomycete K97) (chain, as listed by the source): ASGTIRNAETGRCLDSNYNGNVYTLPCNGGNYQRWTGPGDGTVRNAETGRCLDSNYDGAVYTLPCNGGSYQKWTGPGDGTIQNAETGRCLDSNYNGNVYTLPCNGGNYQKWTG
Chain of Neurocan (Homo sapiens), O14594 (O14594 other isoform, or with tags, fused parts or gaps): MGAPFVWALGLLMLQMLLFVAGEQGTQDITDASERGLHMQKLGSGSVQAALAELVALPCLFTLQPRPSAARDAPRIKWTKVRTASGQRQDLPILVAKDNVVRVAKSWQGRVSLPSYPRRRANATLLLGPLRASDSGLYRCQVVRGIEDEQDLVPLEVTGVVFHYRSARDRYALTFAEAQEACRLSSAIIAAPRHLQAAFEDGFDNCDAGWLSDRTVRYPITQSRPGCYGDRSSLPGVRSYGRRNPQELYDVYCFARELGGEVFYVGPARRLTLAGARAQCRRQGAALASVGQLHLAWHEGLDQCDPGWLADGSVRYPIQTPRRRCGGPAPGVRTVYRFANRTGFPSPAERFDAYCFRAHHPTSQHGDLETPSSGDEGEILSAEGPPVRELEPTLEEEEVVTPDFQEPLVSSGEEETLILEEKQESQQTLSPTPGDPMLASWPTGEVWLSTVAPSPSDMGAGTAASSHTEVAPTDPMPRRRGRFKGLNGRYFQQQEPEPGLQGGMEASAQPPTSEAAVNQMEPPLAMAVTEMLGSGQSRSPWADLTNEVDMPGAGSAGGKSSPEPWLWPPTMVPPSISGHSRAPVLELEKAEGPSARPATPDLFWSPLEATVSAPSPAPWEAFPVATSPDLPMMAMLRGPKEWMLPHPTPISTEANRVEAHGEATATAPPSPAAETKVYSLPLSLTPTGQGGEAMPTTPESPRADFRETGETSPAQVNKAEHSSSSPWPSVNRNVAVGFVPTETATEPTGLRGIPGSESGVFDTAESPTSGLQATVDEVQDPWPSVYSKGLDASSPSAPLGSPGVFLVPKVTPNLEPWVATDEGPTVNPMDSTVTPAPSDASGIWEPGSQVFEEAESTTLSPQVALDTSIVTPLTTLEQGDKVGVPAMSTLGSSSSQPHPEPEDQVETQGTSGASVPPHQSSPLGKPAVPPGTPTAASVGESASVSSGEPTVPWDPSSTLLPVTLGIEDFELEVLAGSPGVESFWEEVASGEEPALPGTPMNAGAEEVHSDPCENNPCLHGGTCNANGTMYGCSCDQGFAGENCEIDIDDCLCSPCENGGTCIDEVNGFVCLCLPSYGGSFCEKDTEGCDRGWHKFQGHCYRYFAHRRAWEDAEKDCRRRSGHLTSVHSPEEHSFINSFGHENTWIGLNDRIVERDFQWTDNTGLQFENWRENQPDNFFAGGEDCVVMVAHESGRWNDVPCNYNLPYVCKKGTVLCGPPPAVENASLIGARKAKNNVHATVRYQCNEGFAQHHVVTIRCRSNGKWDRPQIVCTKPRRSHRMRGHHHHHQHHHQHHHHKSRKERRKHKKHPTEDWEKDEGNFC
Chain of Aggrecan (Rattus norvegicus), NP_071526 (chain, as listed by the source): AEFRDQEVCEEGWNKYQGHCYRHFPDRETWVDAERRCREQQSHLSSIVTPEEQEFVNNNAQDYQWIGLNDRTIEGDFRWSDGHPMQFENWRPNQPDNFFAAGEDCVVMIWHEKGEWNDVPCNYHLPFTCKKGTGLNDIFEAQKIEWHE
Chain of Regenerating Gene IV (Homo sapiens), Q9BYZ8 (Q9BYZ8 whole entry, looked up): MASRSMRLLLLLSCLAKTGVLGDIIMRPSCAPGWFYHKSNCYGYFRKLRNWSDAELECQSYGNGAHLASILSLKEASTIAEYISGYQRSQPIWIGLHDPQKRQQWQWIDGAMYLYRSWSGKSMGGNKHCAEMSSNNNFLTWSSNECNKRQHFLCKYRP
Chain of wLAT-1A (Homo sapiens), Q01650 (Q01650 whole entry): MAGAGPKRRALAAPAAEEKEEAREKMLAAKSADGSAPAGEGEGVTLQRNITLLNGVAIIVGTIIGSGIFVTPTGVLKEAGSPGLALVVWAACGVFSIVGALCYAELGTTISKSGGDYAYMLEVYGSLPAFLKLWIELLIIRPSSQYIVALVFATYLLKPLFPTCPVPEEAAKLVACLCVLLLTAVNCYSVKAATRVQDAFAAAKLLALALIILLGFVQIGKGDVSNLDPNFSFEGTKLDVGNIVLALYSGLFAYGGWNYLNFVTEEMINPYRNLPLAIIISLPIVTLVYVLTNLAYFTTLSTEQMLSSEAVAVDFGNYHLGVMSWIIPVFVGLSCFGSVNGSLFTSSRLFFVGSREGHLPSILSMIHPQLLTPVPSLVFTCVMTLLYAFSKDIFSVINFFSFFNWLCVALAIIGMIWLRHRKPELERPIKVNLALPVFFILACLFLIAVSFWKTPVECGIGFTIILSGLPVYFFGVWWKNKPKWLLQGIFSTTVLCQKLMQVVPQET
Chain of 6RG (Lolium perenne) (chain, as listed by the source): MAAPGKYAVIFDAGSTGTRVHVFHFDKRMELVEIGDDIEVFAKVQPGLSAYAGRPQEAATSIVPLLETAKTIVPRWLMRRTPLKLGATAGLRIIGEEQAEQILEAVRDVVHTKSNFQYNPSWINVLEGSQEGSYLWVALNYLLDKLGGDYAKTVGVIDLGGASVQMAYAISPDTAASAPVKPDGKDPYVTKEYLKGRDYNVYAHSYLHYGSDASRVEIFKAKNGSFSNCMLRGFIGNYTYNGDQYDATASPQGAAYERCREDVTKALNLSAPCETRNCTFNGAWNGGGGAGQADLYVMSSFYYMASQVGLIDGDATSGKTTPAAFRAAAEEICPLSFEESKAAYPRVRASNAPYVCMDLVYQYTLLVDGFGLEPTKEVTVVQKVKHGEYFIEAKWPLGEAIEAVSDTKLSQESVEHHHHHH

Substance: wLAT-1A (Homo sapiens), Q01650
- glycan array binding signal (z-score) [1]: -0.343

Substance: 6RG (Lolium perenne)
- glycan array binding signal (z-score) [2]: -0.329

Substance: PILRb (Mus musculus), Q2YSF2
- glycan array binding signal (z-score) [3]: -0.5
- glycan array binding signal (z-score) [4]: -0.023

Substance: PILRa (Mus musculus), Q2YSF3
- glycan array binding signal (z-score) [5]: -0.088
- glycan array binding signal (z-score) [6]: -0.283
- glycan array binding signal (z-score) [7]: -0.231

Substance: Aggrecan (Rattus norvegicus), NP_071526
- glycan array binding signal (z-score) [4]: -0.184

Substance: MpAFP RI GFP (Marinomonas primoryensis)
- glycan array binding signal (z-score) [8]: 2.61
- glycan array binding signal (z-score) [9]: 5.48
- glycan array binding signal (z-score) [10]: 3.87

Substance: Siglec-8 (Homo sapiens), Q9NYZ4
- glycan array binding signal (z-score) [3]: -0.068
- glycan array binding signal (z-score) [11]: -0.067
- glycan array binding signal (z-score) ([12]; mutation: R125K): -0.113
- glycan array binding signal (z-score) [8]: 0.515
- glycan array binding signal (z-score) ([8]; mutation: R125K): 2.56
- glycan array binding signal (z-score) [13]: 0.69
- glycan array binding signal (z-score) ([10]; mutation: R125K): 0.13
- glycan array binding signal (z-score) [14]: 0.321
- glycan array binding signal (z-score) [15]: 0.483
- glycan array binding signal (z-score) [16]: 0.455
- glycan array binding signal (z-score) [17]: -0.209
- glycan array binding signal (z-score) ([6]; mutation: R125K): -0.502

Substance: CHI3L1 (Homo sapiens), P36222
- glycan array binding signal (z-score) [18]: -0.062
- glycan array binding signal (z-score) [12]: -0.131
- glycan array binding signal (z-score) [17]: -0.106
- glycan array binding signal (z-score) [7]: -0.141

Substance: Neurocan (Homo sapiens), O14594
- glycan array binding signal (z-score) [17]: -0.263
- glycan array binding signal (z-score) [2]: -0.779

Substance: Avaren (Actinomycete K97)
- glycan array binding signal (z-score) [19]: -0.051
- glycan array binding signal (z-score) [16]: -0.016

Substance: Regenerating Gene IV (Homo sapiens), Q9BYZ8
- glycan array binding signal (z-score) [20]: 1.48
